Source: PubChem
aSyn 5UTR inh: MLPCN primary screen, SNCA 5' untranslated region; 300,000 compounds, 0.82% hits; inhibition, % (tested at 7.5 µM); AID 1813, 2009; alpha-synuclein 5'UTR reporter, inhibitor activity; in the data active = inhibition above about 60%;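 also: H4 neuroglioblastoma cells stably carrying SNCA 5'UTR luciferase fusion; 0% = DMSO wells and 100% = positive control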
Ba/F3 V617F tox: reduced viability of JAK2V617F-dependent Ba/F3 cells, primary screen, JAK2V617F inhibitor project, cell-based, Ba/F3 EpoR-JAK2V617F, luminescence. ATP luminescence. inhibition, % at 5.6 µM. 220,000 compounds, 1.1% hits. AID 1446, 2008;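 active = inhibition above the campaign mean plus 3 SD over all tested compounds, cut at about 24% in these data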;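 also: cytokine-independent growth of Ba/F3 cells driven by EpoR plus mutant JAK2; 0% = DMSO-treated cells and 100% = JAK inhibitor I control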
BaF3 parental: parental Ba/F3 cell viability inhibition, counter-screen for JAK2V617F inhibitor project, murine pro-B, CellTiter-Glo luminescence; CellTiter-Glo ATP luminescence; inhibition, % at 5.6 µM; 220,000 compounds, 1.1% hits;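 active = inhibition above a per-campaign cutoff, the mean inhibition of all tested compounds plus 3 SD, cut at about 27% in these data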;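 also: 0% = DMSO wells and 100% = JAK Inhibitor I control wells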
IEC-6 cytotox: cytotoxicity in IEC-6 intestinal epithelial cells, primary screen, cytotoxicity control for KLF5 inhibitor project, cell-based, luminescence; IEC-6 cytotoxicity, luminescence viability; inhibition, % at 5 µM; AID 1825, 2009; 290,000 compounds, 0.78% hits; in the data active = inhibition above about 22%;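 also: 0% = plate median of test compound wells and 100% = cytotoxic reference compound wells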
APP transl inh: inhibitors of APP translation via 5'UTR reporter, primary screen, APP 5'UTR luciferase, SH-SY5Y cells; SH-SY5Y APP 5'UTR-luciferase reporter, luminescence; inhibition, % at 2 µM; 190,000 compounds, 0.82% hits;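 active = inhibition above a set limit, derived from the sample mean plus 3 SD, cut at about 45% in these data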
KLF5 inh: KLF5 expression inhibitors, primary screen, DLD-1 cells, luminescence | DLD-1 KLF5 promoter-luciferase reporter | inhibition, % at 5 µM | 290,000 compounds, 0.23% hits | AID 1700, 2009;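 active = inhibition above a per-plate limit of that plate's mean compound inhibition plus 3 SD, cut at about 60% in these data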;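 also: 0% = DMSO wells and 100% = LY294002 at 200 µM; higher means less KLF5 promoter-driven luciferase light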
Starred values were filed as active, the others as inactive; ? = inconclusive; nt = not tested or not shown. Most compounds without a hit are left out; they make up all but 2.2% or so of the library.

SMILES	aSyn 5UTR inh	Ba/F3 V617F tox	BaF3 parental	IEC-6 cytotox	APP transl inh	KLF5 inh
O=c1cc(O)nc(SCc2ccccc2)n1-c1ccc(F)cc1	23	4	31*	-6	-14	-25
CC(C)C(C(=O)Nc1ccc(N2CCOCC2)cc1)N1C(=O)c2ccccc2C1=O (centres undefined)	-1	-2	60*	5	6	-13
COc1ccc(Oc2nc(SC)nc3ccsc23)cc1	7	-6	-1	5	10	4
O=C(c1ccc(C(F)(F)F)cc1)C1CCCN(C(=O)CN2C(=O)CSC2=O)C1 (centres undefined)	-16	-1	5	-3	-13	-21
COC(=O)C1C(=O)c2c([nH]c(C(=O)OC3CCCC3)c2C)CC1C (centres undefined)	-131	0	0	3	-109	-120
CN(C)c1cc[n+](CC(=O)c2ccc(OC(F)F)cc2)cc1	7	40*	47*	-3	nt	-16
COc1ccccc1Oc1cc(-n2nc(C)cc2C)ncn1	11	7	11	-2	-18	-12
Cn1c(-c2ccccc2[N+](=O)[O-])[n+](C)c2ccccc21	16	57*	58*	-2	nt	-32
COc1cc(C(=O)NC(=S)NNC(=O)c2cnccn2)cc(OC)c1OC	79*	7	15	-5	1	18
COc1ccc(C2=NN(CC(=O)Nc3ccccc3C)C(=O)CC2)cc1	-8	-1	57*	2	nt	9
COc1ccc(-c2nnc(NC(=O)c3ccc(S(=O)(=O)N4CCCc5ccccc54)cc3)o2)cc1	69*	0	4	-1	22	21
Cc1ccc(C(=O)N/N=C\C=C\c2ccc(Br)cc2)cn1	-14	2	5	2	-15	-14
CCOC(=O)C1=NN(C(=O)c2cccc(Br)c2)C(O)(C(C)(C)C)C1 (centres undefined)	105*	-3	1	5	nt	-35
Cc1cc(NC(=S)N(CCCN2CCN(C)CC2)Cc2ccco2)ccc1Cl	13	35*	27*	-5	-16	-16
CCCCc1ccc(S(=O)(=O)NCCc2ccncc2)cc1	5	1	7	7	9	-22
BrC(=C\c1ccccc1)/C=N/Nc1nc(N2CCOCC2)nc(N2CCOCC2)n1	-2	2	6	13	63*	-7
Cc1cc(NC(=S)NC(=O)c2ccccc2)ccc1-c1cc2ccccc2oc1=O	32	0	6	3	69*	-19
COc1ccc(-c2cc(C(=O)N3CCN(c4ccccc4F)CC3)c3ccccc3n2)c(OC)c1	23	nt	nt	7	nt	-14
NS(=O)(=O)c1ccc(CCNC(=O)NC2(C(F)(F)F)Oc3ccccc3O2)cc1	-53	57*	39*	12	25	7
CC(C)c1ccc(CNCc2ccccc2)cc1	-16	-4	0	-4	-18	-10
Cc1cccc2nc(COc3ccc(-c4ccccc4)cc3)cn12	-121	44*	38*	2	-39	-27
Cc1ccc(-c2nnc3c(C(F)(F)F)nc4ccccc4n23)cc1	71*	-7	4	1	-11	-33
CC(C)(C)c1ccc(OCC(=O)N/N=C/c2cc(Br)ccc2OC(=O)c2ccco2)cc1	83*	4	5	5	-9	-10
CN(C)S(=O)(=O)c1ccc(C(=O)Nc2nnc(-c3ccc4c(c3)CCCC4)o2)cc1	69*	-3	1	0	-17	-47
N=c1c2c(n(Cc3ccc(Br)cc3)c3c1CCC3)CCCC2	?	100*	75*	18	-3	42
CCCOc1cccc(-c2cc(C(=O)NNC(=S)NCC)c3ccccc3n2)c1	-114	2	3	3	53*	-30
Cc1cc[n+](CC[n+]2ccc(C)cc2)cc1	-10	nt	nt	nt	nt	nt
NC(=O)c1ccccc1Nc1nc(NCCO)nc(N2CCCC2)n1	6	nt	nt	nt	nt	nt
Cc1ccc(C(c2nnnn2C2CCCC2)N2CCc3ccccc32)cc1 (centres undefined)	-60	6	40*	0	-11	-11
Cc1ccc(-c2nc3cc(N)ccc3o2)cc1Br	-54	nt	nt	0	nt	-158
